Measured values reported in PubChem BioAssay AID1159580 (chemical genetic matrix, 2015).
Several values for one entry are separate records, joined by “and”; a condition that tells them apart may be missing. Equal entries are not always repeated. The campaign covered roughly 5,500 compounds. About 2,000 (36%) were called active. About 18% were inconclusive and are not listed. Cut-off read from the data, not from the text of the source: active = normalized growth mostly below about 0.91 (no sharp cut-off); inconclusive = no clear call, values can overlap the other calls; inactive = mostly above about 0.92. Some of the results follow.

Test: chemical genetic growth profiling, strain panel (AID 1159580);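 note: tested at 20 µM; growth read once vehicle control cultures reached saturation at 30 °C; 1 = growth at the plate median or of vehicle wells; lower values mean less growth of the strain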
Details: S. cerevisiae deletion strains, growth OD

Measured: normalized growth

NS(=O)(=O)c1cc2c(cc1C(F)(F)F)NC(Cc1ccccc1)NS2(=O)=O (stereo not drawn)
inactive: locus YAL021C, strain ccr4, stronger effect = lower value 1 | locus YAL026C, strain drs2, stronger effect = lower value 0.979 | locus YAL030W, strain snc1, stronger effect = lower value 0.989 | locus YBL061C, strain skt5, stronger effect = lower value 0.986 | locus YBR009C, strain hhf1, stronger effect = lower value 0.988 | locus YBR021W, strain FUR4, stronger effect = lower value 1.02 | locus YBR023C, strain chs3, stronger effect = lower value 0.992 | locus YBR171W, strain sec66, stronger effect = lower value 0.981 | locus YBR229C, strain ROT2, stronger effect = lower value 1 | locus YBR231C, strain swc5, stronger effect = lower value 0.986 | locus YBR279W, strain paf1, stronger effect = lower value 1 | locus YCL011C, strain gbp2, stronger effect = lower value 0.973 | locus YCL016C, strain dcc1, stronger effect = lower value 0.988 | locus YCL029C, strain bik1, stronger effect = lower value 1.01 | locus YCL061C, strain MRC1, stronger effect = lower value 0.991 | locus YCL069W, strain vba3, stronger effect = lower value 1 | locus YCR088W, strain abp1, stronger effect = lower value 0.993 | locus YDL005C, strain med2, stronger effect = lower value 0.991 | locus YDL035C, strain GPR1, stronger effect = lower value 1.02 | locus YDL040C, strain nat1, stronger effect = lower value 1.01 | locus YDL074C, strain BRE1, stronger effect = lower value 0.969 | locus YDL101C, strain DUN1, stronger effect = lower value 1 | locus YDL134C, strain PPH21, stronger effect = lower value 1.02 | locus YDL185W, strain tfp1, stronger effect = lower value 1.01 | locus YDL192W, strain arf1, stronger effect = lower value 1.01 | locus YDR001C, strain nth1, stronger effect = lower value 0.98 | locus YDR069C, strain doa4, stronger effect = lower value 0.997 | locus YDR101C, strain arx1, stronger effect = lower value 0.985 | locus YDR137W, strain rgp1, stronger effect = lower value 0.977 | locus YDR159W, strain sac3, stronger effect = lower value 0.991 | locus YDR162C, strain NBP2, stronger effect = lower value 1.01 | locus YDR195W, strain ref2 0.983 | locus YDR297W, strain sur2, stronger effect = lower value 0.986 | locus YDR318W, strain mcm21, stronger effect = lower value 1.01 | locus YDR334W, strain swr1, stronger effect = lower value 0.953 | locus YDR335W, strain msn5, stronger effect = lower value 0.991 | locus YDR388W, stronger effect = lower value 1.01 | locus YDR392W, strain spt3, stronger effect = lower value 0.943 | locus YDR502C, strain sam2, stronger effect = lower value 0.996 | locus YEL003W, strain gim4, stronger effect = lower value 0.983 | locus YEL037C, strain rad23, stronger effect = lower value 0.984 | locus YEL061C, strain CIN8 (second series), stronger effect = lower value 0.989 | locus YEL061C, strain CIN8, stronger effect = lower value 1 | locus YER015W, strain faa2, stronger effect = lower value 0.992 | locus YER016W, strain bim1, stronger effect = lower value 0.992 | locus YER110C, stronger effect = lower value 1.02 | locus YER111C, strain swi4, stronger effect = lower value 0.999 | locus YER155C, strain BEM2 (second series), stronger effect = lower value 0.974 | locus YER155C, strain BEM2, stronger effect = lower value 0.999 | locus YER167W, strain BCK2, stronger effect = lower value 1.01 | locus YFR010W, strain ubp6, stronger effect = lower value 0.971 | locus YGL078C, strain dbp3, stronger effect = lower value 0.995 | locus YGL086W, strain mad1, stronger effect = lower value 0.99 | locus YGL167C, strain pmr1, stronger effect = lower value 0.989 | locus YGL173C, strain kem1, stronger effect = lower value 0.981 | locus YGL227W, strain vid30, stronger effect = lower value 1 | locus YGL240W, strain doc1, stronger effect = lower value 0.984 | locus YGL248W, strain PDE1, stronger effect = lower value 0.999 | locus YGL253W, strain hxk2, stronger effect = lower value 0.998 | locus YGR135W, strain pre9, stronger effect = lower value 1.04 | locus YGR229C, strain SMI1, stronger effect = lower value 1 | locus YGR252W, strain gcn5, stronger effect = lower value 1.01 | locus YHR013C, strain ard1, stronger effect = lower value 0.967 | locus YHR027C, strain rpn1, stronger effect = lower value 0.971 | locus YHR030C, strain SLT2, stronger effect = lower value 1 and 0.973 | locus YHR079C, strain IRE1 (second series), stronger effect = lower value 1.01 | locus YHR079C, strain IRE1, stronger effect = lower value 0.98 | locus YHR094C, strain hxt1, stronger effect = lower value 1.01 | locus YHR129C, strain ARP1, stronger effect = lower value 1.01 | locus YHR142W, strain chs7, stronger effect = lower value 0.96 | locus YHR200W, strain rpn10, stronger effect = lower value 1.01 | locus YIL066C, strain RNR3, stronger effect = lower value 0.999 | locus YIL073C, strain SPO22, stronger effect = lower value 1.05 | locus YIL125W, strain kgd1, stronger effect = lower value 0.999 | locus YIR030C, strain dcg1, stronger effect = lower value 1.01 | locus YJL092W, strain hpr5, stronger effect = lower value 1 | locus YJL095W, strain BCK1 (second series), stronger effect = lower value 0.997 | locus YJL095W, strain BCK1, stronger effect = lower value 0.97 and 0.978 | locus YJL115W, strain asf1, stronger effect = lower value 0.966 | locus YJL129C, strain trk1, stronger effect = lower value 1 | locus YJL134W, strain LCB3, stronger effect = lower value 1 | locus YJL154C, strain vps35, stronger effect = lower value 0.985 | locus YJL164C, strain tpk1, stronger effect = lower value 0.984 | locus YJL166W, strain qcr8, stronger effect = lower value 0.97 | locus YJL168C, strain set2, stronger effect = lower value 1.01 | locus YJL187C, strain SWE1 (second series), stronger effect = lower value 0.984 | locus YJL187C, strain SWE1, stronger effect = lower value 0.994 | locus YJR043C, strain POL32, stronger effect = lower value 0.982
